Experimental data published in PubChem BioAssay (Tox21).
Inconclusive results are not listed. Calls of active or inactive are those of the source. Unless noted, calls come from the whole dose curve; as a rule, active = well fitted curve in the direction sought with a large enough effect in the repeat runs; inconclusive = weak or mixed curves; inactive = no such curve, though single readings can be large; an effect the other way counts as inactive or inconclusive.

How the values were obtained:
[1] = qHTS assay to identify small molecule antagonists of the vitamin D receptor (VDR) signaling pathway - cell viability counter screen (AID 743225); note: nearly all actives have a fitted effect of over 50% in size
Procedure, shortened: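 Parallel cytotoxicity test: VDR-UAS-bla HEK 293T, 3 nM (final) 1-alpha,25-dihydroxyvitamin D3 with test compound, 16 h, 37C. Endpoint is CellTiter-Glo luminescence in the same wells.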

[2] = qHTS assay to identify small molecule agonists of the NFkB signaling pathway - cell viability counter screen (AID 1159515; calls by dose curve; note: series mostly up to about 61 µM; nearly all actives have a fitted effect of over 55% in size)
Procedure, shortened: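 Viability in NFkB-bla ME-180 cells was measured by CellTiter-Glo luminescence, 30 min room temperature, in wells already treated 5 hr with compounds and read for reporter FRET.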

[3] = qHTS assay to identify small molecule agonists of the endoplasmic reticulum stress response signaling pathway (AID 1159516; active = well fitted activation curve with a large enough effect in the signal ratio in the repeat runs, not every such curve was filed as active; the % refers to the signal ratio)
Procedure, shortened: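 ER stress element reporter (bla) in HeLa. 1,500 cells/well, overnight attachment; 5 hr compound; 2 hr RT substrate; dual-emission fluorescence.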

[4] = qHTS assay to identify small molecule agonists of the endoplasmic reticulum stress response signaling pathway - cell viability counter screen (AID 1159517; calls by dose curve;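 note: HeLa cells carrying an ER stress response element beta-lactamase reporter; series mostly up to about 61 µM; nearly all actives have a fitted effect of over 50% in size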)
Procedure, shortened: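 CellTiter-Glo was added to wells already read for beta-lactamase FRET, and luminescence was recorded 30 min later. Cells: ESRE-bla HeLa, 1,500 per well, compound exposure 5 hr at 37 C.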

[5] = qHTS assay to identify small molecule antagonists of the retinoid-related orphan receptor gamma (ROR-gamma) signaling pathway - cell viability counter screen (AID 1159520); note: nearly all actives have a fitted effect of over 50% in size
Procedure, shortened: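 Tet-on ROR gamma CHO cells (1,000/well) were plated 4 hr, given compounds in DMSO for 2 hr at 37 C, then induced with 1 uM final doxycycline for 16 hr. Viability was read as ATP by CellTiter-Glo luminescence after 30 min.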

[6] = target: Nuclear receptor ROR-gamma (Homo sapiens) (UniProt P51449); experiment: qHTS assay to identify small molecule antagonists of the retinoid-related orphan receptor gamma (ROR-gamma) signaling pathway (AID 1159521;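 note: CHO cells with doxycycline inducible ROR-gamma driving an RORE luciferase reporter; top concentration of the series differs between compounds; nearly all actives have a fitted effect of over 50% in size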)
Procedure, shortened: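 Decreased RORE-driven luciferase luminescence indicates antagonism. Tet-on RORγ CHO cells received compound, then 1 uM final doxycycline 2 h later; signal read after 16 h incubation.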

[7] = qHTS assay to identify small molecule agonists of the AP-1 signaling pathway - cell viability counter screen (AID 1159525; calls by dose curve; note: nearly all actives have a fitted effect of over 55% in size)
Procedure, shortened: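 ME-180 AP-1-bla, 2500 cells/well, Opti-MEM + 0.5% dialyzed FBS; overnight 37 °C; cpd 15-pt titration, 5 h 37 °C; CellTiter-Glo 30 min RT; luminescence read; normalised to TOAB and DMSO controls.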

[8] = qHTS assay to identify small molecule agonists of the AP-1 signaling pathway (AID 1159526; calls by dose curve)
[9] = target: Retinoic acid receptor RXR-alpha (Homo sapiens) (UniProt P19793); experiment: qHTS assay to identify small molecule agonists of the RXR signaling pathway (AID 1159527; calls by dose curve; note: nearly all actives have a fitted effect of over 35% in size)
Sequence of Retinoic acid receptor RXR-alpha (Homo sapiens) (P19793 whole entry, looked up): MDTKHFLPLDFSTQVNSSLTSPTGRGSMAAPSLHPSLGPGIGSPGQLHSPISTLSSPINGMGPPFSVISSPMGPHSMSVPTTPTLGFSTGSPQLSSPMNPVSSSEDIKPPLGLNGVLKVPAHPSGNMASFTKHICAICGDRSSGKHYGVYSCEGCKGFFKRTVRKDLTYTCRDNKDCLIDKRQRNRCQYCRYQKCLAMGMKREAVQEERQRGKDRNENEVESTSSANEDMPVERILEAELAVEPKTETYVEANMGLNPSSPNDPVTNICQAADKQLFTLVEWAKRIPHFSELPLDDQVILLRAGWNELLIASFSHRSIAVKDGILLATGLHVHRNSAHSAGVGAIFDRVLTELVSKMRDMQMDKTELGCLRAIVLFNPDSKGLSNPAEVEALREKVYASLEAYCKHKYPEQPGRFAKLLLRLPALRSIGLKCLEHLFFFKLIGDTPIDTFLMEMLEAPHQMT
Procedure, shortened: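 16 hr incubation of compound-treated RXR-alpha-UAS-bla HEK 293T cells (2% charcoal-stripped FBS, 37 C) preceded a 2 hr room-temperature LiveBLAzer FRET substrate step and blue/green fluorescence measurement.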

[10] = qHTS assay to identify small molecule agonists of the RXR signaling pathway - cell viability counter screen (AID 1159529)
Procedure, shortened: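 In this parallel viability measure, GeneBLAzer RXR-alpha HEK 293T cells (2% charcoal-stripped FBS) were given a 5 hr preincubation, treated with compounds 16 hr at 37 C, and read by CellTiter-Glo luminescence.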

[11] = qHTS assay to identify small molecule antagonists of the retinoid acid receptor (RAR) signaling pathway - cell viability counter screen (AID 1159551); note: nearly all actives have a fitted effect of over 35% in size
Procedure, shortened: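 Following overnight attachment, C3RL4 reporter cells received DMSO-dissolved compounds and then retinol (1 uM final). Six hours later at 37 C, ATP content was measured by CellTiter-Glo luminescence.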

[12] = qHTS assay to identify small molecule antagonists of the retinoic acid receptor (RAR) signaling pathway (AID 1159552; note: nearly all actives have a fitted effect of over 50% in size)
Procedure, shortened: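 C3RL4 RARE-luc cells, overnight plating; retinol 1 uM final added right after compound; 6 hr 37 C; luciferase read at 30 min RT.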

[13] = qHTS assay to identify small molecule agonists of the retinoic acid receptor (RAR) signaling pathway (AID 1159553)
Procedure, shortened: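 Cell line C3RL4, RARE luciferase reporter. Treatment: compounds in DMSO, 6 hr, 37 C, 5% CO2, after overnight plating. Detection: luminescence, 30 min RT after reagent.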

[14] = qHTS assay to identify small molecule antagonists of the estrogen related receptor (ERR) signaling pathway from Tox21 library - cell viability counter screen (AID 1224834); note: nearly all actives have a fitted effect of over 30% in size
Procedure, shortened: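 Viability readout (CellTiter-Fluor fluorescence, 30 min at 37 C) multiplexed with the ERR assay; cells treated 17.5 h at 37 C with compounds delivered in DMSO.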

[15] = target: Luciferin 4-monooxygenase (Photinus pyralis) (UniProt P08659); experiment: qHTS assay to identify small molecule inhibitors of firefly luciferase (AID 1224835); note: series mostly up to about 120 µM; nearly all actives have a fitted effect of over 25% in size
Sequence of Luciferin 4-monooxygenase (Photinus pyralis) (P08659 whole entry, looked up): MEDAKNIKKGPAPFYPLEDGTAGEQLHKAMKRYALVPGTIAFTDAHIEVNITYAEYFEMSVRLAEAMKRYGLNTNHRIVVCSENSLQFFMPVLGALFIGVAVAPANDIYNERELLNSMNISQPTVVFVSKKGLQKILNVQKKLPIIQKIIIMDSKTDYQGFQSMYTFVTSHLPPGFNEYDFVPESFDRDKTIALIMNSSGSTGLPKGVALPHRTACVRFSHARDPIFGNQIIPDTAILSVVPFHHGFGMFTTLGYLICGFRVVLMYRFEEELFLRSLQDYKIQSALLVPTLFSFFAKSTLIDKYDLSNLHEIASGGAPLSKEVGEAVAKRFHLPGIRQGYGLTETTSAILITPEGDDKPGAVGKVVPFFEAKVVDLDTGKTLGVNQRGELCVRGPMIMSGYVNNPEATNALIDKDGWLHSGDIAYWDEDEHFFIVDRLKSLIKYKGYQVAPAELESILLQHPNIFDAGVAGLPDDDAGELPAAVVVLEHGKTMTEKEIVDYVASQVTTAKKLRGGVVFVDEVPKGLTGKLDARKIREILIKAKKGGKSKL
Procedure, shortened: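 Quantitative HTS format; KM concentrations of both substrates. Purified P. pyralis FLuc activity quantified from luminescence images.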

[16] = qHTS assay to identify small molecule agonists of the constitutive androstane receptor (CAR) signaling pathway - cell viability counter screen (AID 1224836); note: series mostly up to about 92 µM; nearly all actives have a fitted effect of over 45% in size
Procedure, shortened: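 Using CellTiter-Fluor, viability of HepG2 cells harbouring hCAR and CYP2B6-2.2kb was measured following 23 h incubation with a 15-concentration compound series plus PK11195 (0.75 uM final).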

[17] = qHTS assay to identify small molecule antagonists of the constitutive androstane receptor (CAR) signaling pathway - cell viability counter screen (AID 1224837); note: series mostly up to about 92 µM; nearly all actives have a fitted effect of over 45% in size
Procedure, shortened: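 Fluorescence from CellTiter-Fluor served as the viability signal. Human hepatoma HepG2 cells stably bearing hCAR and CYP2B6-2.2kb received compound plus CITCO (50 nM final) for 23 hr.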

[18] = target: Nuclear receptor subfamily 1 group I member 3 (Homo sapiens) (UniProt Q14994); experiment: qHTS assay to identify small molecule antagonists of the constitutive androstane receptor (CAR) signaling pathway (AID 1224838);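 note: HepG2 cells stably expressing hCAR with CYP2B6 luciferase reporter stimulated by CITCO; nearly all actives have a fitted effect of over 40% in size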
Sequence of Nuclear receptor subfamily 1 group I member 3 (Homo sapiens) (Q14994 whole entry, looked up): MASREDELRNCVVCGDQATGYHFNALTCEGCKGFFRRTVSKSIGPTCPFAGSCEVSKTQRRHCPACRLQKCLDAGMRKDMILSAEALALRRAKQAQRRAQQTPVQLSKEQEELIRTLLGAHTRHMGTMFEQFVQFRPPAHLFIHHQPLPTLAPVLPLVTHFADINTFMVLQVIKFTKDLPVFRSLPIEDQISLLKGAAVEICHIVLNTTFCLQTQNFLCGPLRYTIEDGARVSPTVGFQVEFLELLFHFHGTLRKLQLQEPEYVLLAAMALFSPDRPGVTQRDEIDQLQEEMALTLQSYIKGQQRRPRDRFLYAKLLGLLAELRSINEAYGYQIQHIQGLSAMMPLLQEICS
Procedure, shortened: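 Quantitative HTS in double-stable HepG2-CYP2B6-hCAR cells. After 4 h plating, cells get compound (15 concentrations) and CITCO at 50 nM final, incubate 24 h at 37 C, then ONE-Glo luminescence is read.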

[19] = target: Nuclear receptor subfamily 1 group I member 3 (Homo sapiens) (UniProt Q14994); experiment: qHTS assay to identify small molecule agonists of the constitutive androstane receptor (CAR) signaling pathway (AID 1224839);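 note: HepG2 cells stably carrying human CAR and a CYP2B6 luciferase reporter; series mostly up to about 92 µM; nearly all actives have a fitted effect of over 15% in size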
Procedure, shortened: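 Double-stable HepG2 cells (hCAR, CYP2B6-2.2kb) seeded 4 h before compound addition. Exposure 24 h with 0.75 uM PK11195 final. Luciferase detected by ONE-Glo.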

[20] = qHTS assay to identify small molecule antagonists of the estrogen related receptor signaling pathway with the pleiotropic PPARgamma coactivator (PGC) from Tox21 10K library - cell viability counter screen (AID 1224840; active = well fitted cell-killing curve with a large enough effect in the repeat runs, not every such curve was filed as active; note: nearly all actives have a fitted effect of over 40% in size)
Procedure, shortened: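 Compounds in DMSO, alongside positive and negative controls, were pinned onto PGC/ERR cells (2,000 per well). Exposure lasted 17.5 hours at 37 C, followed by a 30-minute CellTiter-Fluor incubation and fluorescence reading.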

Measured: Potency

Cc1cc(C)c(N)c(Cl)c1
inactive: all assays above

Cc1nc2ccc(Cl)cc2[nH]1
not listed: [1] | [19]
inactive: all other assays above

CC(CN1CC(=O)NC(=O)C1)N1CC(=O)NC(=O)C1 (configuration not stated)
inactive: all assays above

COC(=O)c1c(C)cc(O)c(C)c1O
not listed: [19]
inactive: all other assays above

CC/C=C\CCCCCCCCCCOC(C)=O
not listed: [1] | [18] | [20]
inactive: all other assays above

CC(O)CCCCn1c(=O)c2c(ncn2C)n(C)c1=O (configuration not stated)
not listed: [18]
inactive: all other assays above

Clc1ccc2c(c1)Nc1ccccc1S2
not listed: [19]
inactive: all other assays above
